# Test results: paper PMC5540273 (PLoS ONE, 2017)
# Test system: PIM1
# Conditions: concentration: 1 μM, replicates: in singlicate; n = 1
# 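Also: KINOMEscan kinase panel screen.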
row,Structure (SMILES),%Inh [%]
1,COc1ccc(COc2cc(-n3cnc4ccccc43)sc2C(N)=O)cc1 [GSK1024304],11
2,Cc1nnc(-c2ccc3ncc(-c4ccc(S(C)=O)cc4)n3c2)o1 (stereo not shown),0
3,COc1ccc(S(=O)(=O)NC2CCN(c3cc(C)nc(Nc4cccc(C#N)c4)n3)CC2)cc1.O=C(O)C(F)(F)F [GSK1653539],25
4,COc1ccc(Nc2nccc(N3CCC(NC(=O)Nc4cccc(C(C)=O)c4)C3)n2)cc1 (stereo not shown) [GSK1379731],0
5,Cc1cccc(-c2nc(Nc3ccc4ncsc4c3)c3ccccc3n2)n1 [GW867588],9
6,C[C@@H](Oc1cc(-n2cnc3ccc(NC(=O)NC(C)(C)C)cc32)sc1C(N)=O)c1ccccc1Cl [GSK346294],17
7,c1ccc(-c2cc(-c3c[nH]nc3-c3ccccn3)ccn2)cc1 [GW576604],0
8,CCc1nc(-c2cccc(C)c2)c(-c2ccnc(NCc3ccccc3)c2)s1,21
9,COCCNC(=O)c1ccc(-c2cc(C(=O)NC3CC3)cc(F)c2C)cc1 [GW868318],15
10,N#Cc1ccc(-c2cc(-c3c[nH]nc3-c3ccccn3)ccn2)cc1 [GW693028],0
11,O=C(Nc1n[nH]c2cc(-c3cccc(F)c3)ccc12)C1CC1 [SB-735464],2
12,Cl.Oc1cccc(Nc2ccnc3cc(-c4ccncc4)ccc23)c1 [GW494601],28
13,Cn1cc(-c2ccc3c(c2)CCN3C(=O)Cc2ccccc2Cl)c2c(N)ncnc21 [GSK2608885],10
